Several values for one entry are separate records, joined by “and”; a condition that tells them apart may be missing. Equal values may be shown once.

The assay relates to H9c2. Nature of the assay: protection of cardiomyocytes from stress damage, SAR follow-up, cell-based, panel, H9c2 and HL-1, ATP luminescence, set 2 (AID 651871).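 Further: cells exposed to stressor for 2 h before ATP readout; reference of the scale not given here.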 The following applies: H9c2/HL-1 cardiomyocytes, 2-deoxyglucose stress, with 2-deoxyglucose; run 14, at 79 µM (top of the series).
Turning to `COc1ccc2nc(-c3cc(OC)c(OC)c(OC)c3)cc(C(=O)NCC(=O)Nc3ccc(C(C)=O)cc3)c2c1`, the activity (protection/inhibition) worked out at 89.3%.
The figure for `CCOC(=O)c1cccc(NC(=O)CNC(=O)c2cc(-c3cc(OC)c(OC)c(OC)c3)nc3ccccc23)c1` is 95.1%; for `COc1ccc2c(c1OC)C(=O)N1c3ccccc3C(=O)N(Cc3cccc(Cl)c3Cl)C21` (stereo not drawn) it is 74.7% and 78.2% and -6.22%.

These data come from PubChem BioAssay AID651871 (Sanford-Burnham Center for Chemical Genomics, 2012).
